According to the supplement of paper PMC9694430:

Tests used:
Experiment in all cases: thermal shift delta Tm vs DMSO control; higher = stronger stabilization (binding)
Details in all cases: 12.5 µM; protein concentration 2 µM
LOC_OS02G45750-cb003 = system: LOC_OS02G45750-cb003
Summary of the method: (§1)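 Heating from 25°C to 95°C at 0.05°C/s, fluorescence was recorded for 19.5 μl wells of 2 μM E. coli-expressed, purified rice kinase domain in 100 mM potassium phosphate pH 7.5, 150 mM NaCl, 10% glycerol and 5 × SYPRO Orange with compound in DMSO. Boltzmann fits gave melting temperatures for this differential scanning fluorimetry assay. The shift reported is the mean of three replicates against the DMSO-only protein.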

LOC_OS02G54510-cb004 = system: LOC_OS02G54510-cb004
Summary of the method: as §1

LOC_OS03G04050-cb001 = system: LOC_OS03G04050-cb001
Summary of the method: as §1

LOC_OS03G12390-cb001 = system: LOC_OS03G12390-cb001
Summary of the method: as §1

LOC_OS03G27990-cb004 = system: LOC_OS03G27990-cb004
Summary of the method: as §1

LOC_OS03G50450-cb001 = system: LOC_OS03G50450-cb001
Summary of the method: as §1

LOC_OS03G50810-cb003 = system: LOC_OS03G50810-cb003
Summary of the method: as §1

LOC_OS04G35114-cb001 = system: LOC_OS04G35114-cb001
Summary of the method: as §1

LOC_OS04G38480-cb003 = system: T1, LOC_OS04G38480-cb003
T1 sequence (whole entry): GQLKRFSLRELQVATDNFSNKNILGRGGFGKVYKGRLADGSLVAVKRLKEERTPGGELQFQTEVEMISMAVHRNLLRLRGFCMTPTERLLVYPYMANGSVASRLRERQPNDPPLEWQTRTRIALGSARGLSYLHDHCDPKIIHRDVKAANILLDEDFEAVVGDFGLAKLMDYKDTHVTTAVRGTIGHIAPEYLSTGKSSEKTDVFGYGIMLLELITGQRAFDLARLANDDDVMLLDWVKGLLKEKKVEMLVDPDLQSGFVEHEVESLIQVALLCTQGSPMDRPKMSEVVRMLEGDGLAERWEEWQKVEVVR
Summary of the method: as §1

LOC_OS04G41100-cb001 = system: T2, LOC_OS04G41100-cb001
T2 sequence (whole entry): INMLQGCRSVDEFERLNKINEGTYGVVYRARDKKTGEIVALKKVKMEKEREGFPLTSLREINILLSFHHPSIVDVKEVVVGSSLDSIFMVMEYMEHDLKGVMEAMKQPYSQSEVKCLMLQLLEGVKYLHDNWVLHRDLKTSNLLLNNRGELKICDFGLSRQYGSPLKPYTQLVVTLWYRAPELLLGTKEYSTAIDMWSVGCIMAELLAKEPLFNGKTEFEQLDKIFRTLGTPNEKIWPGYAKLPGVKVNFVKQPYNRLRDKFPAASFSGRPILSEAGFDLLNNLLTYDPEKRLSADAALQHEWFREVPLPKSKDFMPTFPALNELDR
Summary of the method: as §1

LOC_OS04G57630-cb004 = system: LOC_OS04G57630-cb004
Summary of the method: as §1

LOC_OS05G07850-cb002 = system: LOC_OS05G07850-cb002
Summary of the method: as §1

LOC_OS05G16824-cb004 = system: LOC_OS05G16824-cb004
Summary of the method: as §1

LOC_OS05G28520-cb001 = system: LOC_OS05G28520-cb001
Summary of the method: as §1

LOC_OS05G30820-cb001 = system: LOC_OS05G30820-cb001
Summary of the method: as §1

LOC_OS05G43570-cb004 = system: LOC_OS05G43570-cb004
Summary of the method: as §1

LOC_OS06G16330-cb003 = system: LOC_OS06G16330-cb003
Chain of LOC_OS06G16330-cb003 (as listed by the source): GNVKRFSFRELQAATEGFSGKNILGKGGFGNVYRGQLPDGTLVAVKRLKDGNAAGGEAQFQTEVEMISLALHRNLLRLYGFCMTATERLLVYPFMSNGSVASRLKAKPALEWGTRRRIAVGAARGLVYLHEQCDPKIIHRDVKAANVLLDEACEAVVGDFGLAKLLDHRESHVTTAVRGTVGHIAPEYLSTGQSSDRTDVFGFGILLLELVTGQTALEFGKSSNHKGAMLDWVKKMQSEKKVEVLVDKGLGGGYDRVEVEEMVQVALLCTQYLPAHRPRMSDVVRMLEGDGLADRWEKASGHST
Summary of the method: as §1

LOC_OS06G22820-cb001 = system: T3, LOC_OS06G22820-cb001
T3 sequence (whole entry): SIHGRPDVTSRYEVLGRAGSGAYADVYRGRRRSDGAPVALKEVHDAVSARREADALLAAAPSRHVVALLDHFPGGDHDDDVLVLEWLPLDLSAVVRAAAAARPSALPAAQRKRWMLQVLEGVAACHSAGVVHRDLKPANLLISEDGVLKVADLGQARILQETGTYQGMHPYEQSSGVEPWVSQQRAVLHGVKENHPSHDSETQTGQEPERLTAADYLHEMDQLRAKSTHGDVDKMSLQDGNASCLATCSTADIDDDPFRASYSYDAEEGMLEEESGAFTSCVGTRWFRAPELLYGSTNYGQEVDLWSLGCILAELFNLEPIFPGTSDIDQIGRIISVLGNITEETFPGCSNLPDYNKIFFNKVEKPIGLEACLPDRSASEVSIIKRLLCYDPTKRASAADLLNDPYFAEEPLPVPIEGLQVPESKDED
Summary of the method: as §1

LOC_OS07G06570-cb004 = system: LOC_OS07G06570-cb004
Summary of the method: as §1

LOC_OS07G07230-cb001 = system: LOC_OS07G07230-cb001
Summary of the method: as §1
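Further: purified Escherichia coli-expressed rice kinase domain construct.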

SMILES | thermal shift delta Tm (LOC_OS02G45750-cb003) [°C] | thermal shift delta Tm (LOC_OS02G54510-cb004) [°C] | thermal shift delta Tm (LOC_OS03G04050-cb001) [°C] | thermal shift delta Tm (LOC_OS03G12390-cb001) [°C] | thermal shift delta Tm (LOC_OS03G27990-cb004) [°C] | thermal shift delta Tm (LOC_OS03G50450-cb001) [°C] | thermal shift delta Tm (LOC_OS03G50810-cb003) [°C] | thermal shift delta Tm (LOC_OS04G35114-cb001) [°C] | thermal shift delta Tm (LOC_OS04G38480-cb003) [°C] | thermal shift delta Tm (LOC_OS04G41100-cb001) [°C] | thermal shift delta Tm (LOC_OS04G57630-cb004) [°C] | thermal shift delta Tm (LOC_OS05G07850-cb002) [°C] | thermal shift delta Tm (LOC_OS05G16824-cb004) [°C] | thermal shift delta Tm (LOC_OS05G28520-cb001) [°C] | thermal shift delta Tm (LOC_OS05G30820-cb001) [°C] | thermal shift delta Tm (LOC_OS05G43570-cb004) [°C] | thermal shift delta Tm (LOC_OS06G16330-cb003) [°C] | thermal shift delta Tm (LOC_OS06G22820-cb001) [°C] | thermal shift delta Tm (LOC_OS07G06570-cb004) [°C] | thermal shift delta Tm (LOC_OS07G07230-cb001) [°C]
CC(C)(O)CC(=O)NCCn1ccc2ncnc(Nc3ccc(Oc4cccc(C(F)(F)F)c4)c(Cl)c3)c21 | 0.62 | -0.25 | 0.51 | 1.74 | 0.47 | 0.94 | 1.03 | 0.12 | 1.78 | 0.52 | 1.06 | 0.82 | 2.1 | -0.31 | 0.35 | 1.03 | 0.72 | 1.33 | 0.78 | -1.32
COc1ccc(Cl)cc1NC(=O)Nc1cc(C)nc2ccccc12 | 0.37 | 0.12 | 0.38 | 0.21 | 0.52 | 0.68 | 0.32 | 0.93 | 0.32 | 0.36 | 0.07 | 0.02 | 0.17 | 0.38 | 0.46 | 0.5 | 0.31 | 0.69 | 0.61 | 0.62
CS(=O)(=O)c1cccc(CNc2nc(Nc3ccc4c(c3)CCC(=O)N4)ncc2C(F)(F)F)c1 | 10.4 | 1.28 | 0.17 | 5.43 | 1.28 | 3.56 | 4.21 | 3.71 | 2.37 | 2.51 | 1.7 | 8.91 | 11.1 | 1.18 | 2.8 | 0.96 | 6.92 | 0.35 | 0.43 | -0.39
CCN(CC)CCCC(C)Nc1ccnc2cc(Cl)ccc12 (stereo not given) [Chloroquine Phosphate] | 0.61 | 0.18 | 0.45 | 0 | 0.19 | 0.25 | 0.19 | 0.59 | 2.48 | 0.64 | 0.53 | 0.78 | -0.51 | 0.02 | 0.51 | 0.55 | -3.04 | 0.22 | 0.72 | 0.52
Cn1cc(-c2ccc3nnc(C(F)(F)c4ccc5ncccc5c4)n3n2)cn1 | 0.26 | -0.14 | 0.41 | 0.23 | -0.02 | 0.07 | 0.22 | 0.35 | 0.98 | 0.6 | 0.16 | 1.31 | 0.65 | 0.54 | 0.28 | 0.51 | 1.54 | 0.92 | 1.14 | -0.03
N#Cc1ccc2[nH]c(O)c(-c3ccc(CN4CCOCC4)cn3)c2c1 | 1.77 | -0.01 | 0.4 | 2.43 | 0.48 | 0.53 | 1.1 | 1.83 | -0.4 | 2.66 | 0.29 | 2.86 | 1.38 | 0.81 | 0.35 | 0.3 | -0.35 | 0.74 | 1.19 | 0.07
